For 19 compounds, efficacy, AC50 and outcome results are on record in PubChem BioAssay (NCATS).

A number with no mark means an inactive call. For some assays here: Potency and affinity values are given separately. The source made the active and inactive calls.

The conditions of assay [1]: Ebola virus entry assay, green fluorescence channel.
For assay [2] the following is noted: Ebola virus entry assay, blue channel fluorescence.
The conditions of assay [3]: Ebola virus entry assay, green fluorescence channel. The source holds these as a separate data set.
The conditions of assay [4]: Ebola virus entry assay, ratio channel readout.
For assay [5] the following is noted: Ebola virus entry assay, blue channel fluorescence. The source holds these as a separate data set.
The conditions of assay [6]: Ebola virus entry assay, ratio channel.
For assay [7] the following is noted: Ebola virus entry assay, reporter ratio channel; AC50: Channel type: primary unless noted; outcome: Channel type: primary unless noted.
The conditions of assay [8]: Ebola virus entry cell assay, ratio channel.
Throughout, for efficacy: 0% is about no effect.

As usually defined, the AC50 is the midpoint of the concentration-response curve, whichever way the signal moves. `CCN(CC)CCCC(C)Nc1ccnc2cc(Cl)ccc12` (configuration not stated): the efficacy in assay [1] is 34.3%. Moreover, the AC50 in assay [2] is 3.98 µM (active); in assay [4], 2.82 µM (active); in assay [5], 1.26 µM (active); in assay [6] it was 1.12 µM (active); in assay [7] it was 1.12 µM (active); in assay [8], 2.82 µM (active). In addition, the outcome in assay [3] was inactive.

Turning to `Cc1ccccc1C(OCCN(C)C)c1ccccc1` (configuration not stated), the efficacy in assay [1] is 62.3%. In addition, the AC50 was 10 µM (active) in assay [2]; 7.94 µM (active) in assay [5]; 8.91 µM (active) in assay [6]; 8.91 µM (active) in assay [7]; 8.91 µM (active) in assay [8]. For the same compound, the result in assay [3] and in assay [4] was inactive.

As to `Cc1ccc(O)c([C@H](CCN(C(C)C)C(C)C)c2ccccc2)c1`, the efficacy in assay [1] is 106%. In addition, the AC50 in assay [2] was 12.6 µM (active); in assay [5] it was 14.1 µM (active); in assay [6], 12.6 µM (active); in assay [7], 12.6 µM (active); in assay [8], 11.2 µM (active). Moreover, the compound was classed as inactive in assay [3] and in assay [4].

With `COc1cc(C(C)=O)ccc1OCCCN1CCC(c2noc3cc(F)ccc23)CC1`, the efficacy in assay [1] was 81.4%. Besides, the outcome in assay [2], in assay [3], in assay [4] and in assay [8] was inactive. Besides, the AC50 in assay [5] is 31.6 µM (active); in assay [6] it was 28.2 µM (active); in assay [7], 28.2 µM (active).

As to `CNCCCN1c2ccccc2CCc2ccccc21`, the efficacy in assay [1] was 91.8%. In addition, the compound was classed as inactive in assay [2], in assay [3] and in assay [4]. Besides, the AC50 was 10 µM (active) in assay [5], 7.94 µM (active) in assay [6], 7.94 µM (active) in assay [7] and 15.8 µM (active) in assay [8].

Take `CC(CN1c2ccccc2Sc2ccccc21)N(C)C` (configuration not stated): the efficacy in assay [1] is 81.3%. The outcome in assay [2], in assay [3] and in assay [4] was inactive. For the same compound, the concentration at half-maximal activity (AC50) in assay [5] was 39.8 µM (active); in assay [6], 31.6 µM (active); in assay [7], 31.6 µM (active); in assay [8], 20 µM (active).

In the case of `CN(C)CCC=C1c2ccccc2C=Cc2ccccc21`, the efficacy in assay [1] was 108%. The call in assay [2], in assay [3] and in assay [4] was inactive. In addition, the AC50 in assay [5] was 11.2 µM (active); in assay [6], 10 µM (active); in assay [7] it was 10 µM (active); in assay [8] it was 12.6 µM (active).

For `CN(C)CCCN1c2ccccc2Sc2ccc(Cl)cc21`, the efficacy in assay [1] is -179%. The AC50 in assay [2] is 10 µM (active); in assay [5], 14.1 µM (active); in assay [6], 3.98 µM (active); in assay [7], 3.98 µM (active); in assay [8], 10 µM (active). Also, the outcome in assay [3] and in assay [4] was inactive.

Regarding `OCCN1CCN(CCCN2c3ccccc3Sc3ccc(C(F)(F)F)cc32)CC1`, the efficacy in assay [1] is -98.3%. Further, the compound was called inactive in assay [2], in assay [3] and in assay [4]. For the same compound, the AC50 in assay [5] is 3.55 µM (active); in assay [6] it was 3.16 µM (active); in assay [7], 3.16 µM (active); in assay [8], 8.91 µM (active).

As to `CN1CCC[C@@H]1CCO[C@](C)(c1ccccc1)c1ccc(Cl)cc1`, in assay [1], the efficacy was -151%. The concentration at half-maximal activity (AC50) in assay [2] was 3.55 µM (active); in assay [4], 3.17 µM (active); in assay [5] it was 1.78 µM (active); in assay [6], 1.41 µM (active); in assay [7], 1.41 µM (active); in assay [8], 3.16 µM (active). The result in assay [3] was inactive.

For the compound `COc1cc(NC(C)CCCN)c2ncccc2c1` (configuration not stated), the efficacy in assay [1] is -153%. Moreover, the compound was classed as inactive in assay [2], in assay [3], in assay [4] and in assay [8]. Besides, the values for the AC50 in assay [5], in assay [6] and in assay [7] were 5.01 µM (active), 3.55 µM (active) and 3.55 µM (active), respectively.

As for `CN(C)CC/C=C1\c2ccccc2COc2ccccc21`, the efficacy in assay [1] is 117%. In addition, the outcome in assay [2], in assay [3] and in assay [4] was inactive. Also, the half-maximal activity concentration (AC50) in assay [5] was 20 µM (active); in assay [6], 14.1 µM (active); in assay [7], 14.1 µM (active); in assay [8] it was 25.1 µM (active).

As for `CN1C[C@H]2c3ccccc3Oc3ccc(Cl)cc3[C@@H]2C1`, the efficacy in assay [1] was 60.4%. In addition, the outcome in assay [2], in assay [3] and in assay [4] was inactive. The AC50 in assay [5] was 22.4 µM (active); in assay [6], 14.1 µM (active); in assay [7], 14.1 µM (active); in assay [8], 17.8 µM (active).

Consider `COC(=O)C1=C(C)NC(C)=C(C(=O)OCC(C)C)C1c1ccccc1[N+](=O)[O-]` (configuration not stated), for which, in assay [1], the efficacy was 55.8%. Besides, the compound was called inactive in assay [2], in assay [3], in assay [4] and in assay [8]. In addition, the AC50 was 28.2 µM (active) in assay [5], 17.8 µM (active) in assay [6] and 17.8 µM (active) in assay [7].

Consider `Fc1ccc([C@@H]2CCNC[C@H]2COc2ccc3c(c2)OCO3)cc1`, for which the efficacy in assay [1] was 101%. Besides, the AC50 is 5.62 µM (active) in assay [2]; 5.02 µM (active) in assay [4]; 5.01 µM (active) in assay [5]; 3.98 µM (active) in assay [6]; 3.98 µM (active) in assay [7]; 5.01 µM (active) in assay [8]. Also, the compound was classed as inactive in assay [3].

In the case of `O=c1[nH]c2ccccc2n1C1CCN(CCCC(c2ccc(F)cc2)c2ccc(F)cc2)CC1`, in assay [1], the efficacy was -303%. Also, the AC50 in assay [2] was 11.2 µM (active); in assay [4] it was 7.95 µM (active); in assay [5] it was 3.16 µM (active); in assay [6] it was 3.98 µM (active); in assay [7], 3.98 µM (active); in assay [8], 7.94 µM (active). Further, in assay [3], the compound was classed as inactive.

For `OC(CCN1CCCC1)(c1ccccc1)C1CCCCC1` (configuration not stated), the efficacy in assay [1] is 120%. Also, the compound was called inactive in assay [2], in assay [3] and in assay [4]. The AC50 in assay [5] was 25.1 µM (active); in assay [6] it was 20 µM (active); in assay [7], 20 µM (active); in assay [8] it was 20 µM (active).

Turning to `CCC(=O)C(CC(C)N(C)C)(c1ccccc1)c1ccccc1` (configuration not stated), the efficacy in assay [1] was 118%. The compound was called inactive in assay [2], in assay [3] and in assay [4]. The concentration at half-maximal activity (AC50) was 10 µM (active) in assay [5], 7.94 µM (active) in assay [6], 7.94 µM (active) in assay [7] and 15.8 µM (active) in assay [8].

For `O=C1Cc2cc(CCN3CCN(c4nsc5ccccc45)CC3)c(Cl)cc2N1`, the efficacy in assay [1] was 34%. Moreover, the compound was classed as inactive in assay [2], in assay [3] and in assay [4]. Further, the AC50 is 22.4 µM (active) in assay [5], 17.8 µM (active) in assay [6], 17.8 µM (active) in assay [7] and 15.8 µM (active) in assay [8].
